The whole screen tested about 200,000 compounds, of which about 1,600 (0.8%) were called active.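 Rule for the calls: active = plate Z-score above 3 for both tubulin-high and condensed-nucleus cell shares, with cell loss under 80%, at 10 µM; inactive = the rest, inconclusive results apart.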 The sample as a whole holds a higher share of actives than the screen did.
Experiment: tubulin staining increase by stabilizing compounds – imaging, high-content imaging, primary screen (AID 2205);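 for % tubulin-high responders: anti alpha tubulin signal scored within the nucleus-defined area of each cell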;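 for toxicity: 0% = mean cell density of plate MIN control wells and 100% = no cells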
Settings: HeLa tubulin immunostaining HCS, 24 h, at 10 µM; % Hoechst-high responders: measured here: nuclear condensation Hoechst responders, stronger effect = higher value, share of cells brighter than vehicle mean+2SD; % tubulin-high responders: stronger effect = higher value, share of cells brighter than vehicle mean+2SD; toxicity: measured here: cytotoxicity by cell density

Row | SMILES | % Hoechst-high responders | % tubulin-high responders | toxicity
1 | CCOC(=O)/C(=C\c1ccc([N+](=O)[O-])cc1)C(=O)c1cc(C(C)=O)c(Nc2ccccc2)s1 | 6.43% | 24.7% (active) | 66.1%
2 | O=c1oc(-c2ccco2)nc2sc3c(c12)CCCCC3 | 2.16% | 1.31% (inactive) | 7.63%
3 | COc1ccccc1-n1c(CNC(=O)c2ccccc2)nnc1SCC(=O)Nc1nnc(C)s1 | 1.91% | 2.83% (inactive) | 6.55%
4 | COC(=O)c1ccccc1NS(=O)(=O)c1ccc2[nH]c(=O)[nH]c2c1 | 5.36% | 4.9% (inactive) | 0.144%
5 | Nc1nonc1-n1nnc(C(=O)N/N=C/c2cc(Br)ccc2O)c1CSC1=NCCS1 | 0.673% | 9.12% (inactive) | 24.4%
6 | CCOC(=O)c1nc(-c2ccc3c(c2)OCO3)[nH]c1C | 10.2% | 26.6% (active) | 43%
7 | C=CCn1c(CC(=O)Nc2cccc(OC)c2)nnc1SCC(=O)NC1CCCCC1 | 1.48% | 3.27% (inactive) | 1.42%
8 | COc1ccc(C2=NOC(C(=O)NCc3ccco3)C2)cc1OC (configuration not stated) | 22.4% | 39.6% (active) | 66.2%
9 | CCOc1ccc2c(c1)C(c1ccc(C)cc1)=NNC(c1ccc(C)cc1)=N2 | 14.4% | 37.8% (active) | 35.7%
10 | O=c1oc2ccccc2cc1-c1cn(-c2ccccc2)c(=S)[nH]1 | 36.5% | 12.5% (active) | 39.3%
11 | CC(Oc1cccc(NC(=O)c2cccs2)c1)C(=O)c1ccccc1 (configuration not stated) | 1.24% | 0.929% (inactive) | 5.37%
12 | CC(Sc1nnc2c(n1)C1CCC2(C)C1(C)C)C(=O)Nc1ccccc1 (configuration not stated) | 3% | 3.52% (inactive) | 9.4%
13 | O=C(Cn1nnc(-c2ccccc2)n1)N/N=C/c1ccc(-c2ccc(Cl)cc2)o1 | 2.75% | 3.12% (inactive) | 5.19%
14 | O=c1[nH]n(-c2ccc([N+](=O)[O-])cc2)c(=O)c2ccccc12 | 1.89% | 3.4% (inactive) | 9.65%
15 | COc1ccc2c(c1)C(c1cccs1)=NNC(c1cccnc1)=N2 | 1.1% | 2.37% (inactive) | 7.76%
16 | Cc1ccc(-n2c(SCC(=O)N3c4ccccc4Sc4ccccc43)nnc2-c2ccncc2)cc1 | 1.48% | 4.83% (inactive) | 6.63%
17 | Cn1c2ccccc2c(=O)c2c(=O)n(Cc3ccco3)c(COc3ccccc3)nc21 | 17% | 15.2% (active) | 19.6%
18 | COc1ccc(CC(NC(C)=O)C(=O)NC2CCN(C(=O)C3CC3)CC2)cc1OC (configuration not stated) | 1.12% | 2.29% (inactive) | 9.53%
19 | CC(C)(O)C#Cc1ncc(C(F)(F)F)cc1Cl | 2.46% | 3.98% (inactive) | 7.29%
20 | CCOc1cccc(-c2nnc3sc(COc4ccc(OC)cc4)nn23)c1 | 1.53% | 1.43% (inactive) | 2.39%
21 | CC(C)(C)c1nc2ccccc2c(=O)n1N1C(=O)c2ccccc2C1=O | 13.9% | 28.9% (active) | 37.9%
22 | Cc1ccccc1C(=O)Nc1ccc(N2CCCCCC2)cc1 | 34.7% | 13.1% (active) | 28.4%
23 | Cc1ccc(Nc2nnc(SCc3ccccc3)s2)cc1 | 1.53% | 1.84% (inactive) | 10%
24 | CCc1nc2ccccc2c(C(=O)NCc2ccc(OC)cc2)c1C | 2.73% | 2.02% (inactive) | 5.3%
25 | Cc1ccc(S(=O)(=O)N(C)C)cc1NC(=O)COC(=O)C1COc2ccccc2O1 (configuration not stated) | 2.45% | 3.07% (inactive) | 5.9%

Row | SMILES | % Hoechst-high responders | % tubulin-high responders | toxicity
26 | CCC1=C(C(=O)OC)C(c2cc(OC)ccc2OC)C(C#N)=C(N)O1 (configuration not stated) | 3.6% | 3.6% (inactive) | 4.77%
27 | O=C(NC(=S)Nc1ccc(S(=O)(=O)N2CCOCC2)cc1)c1ccccc1[N+](=O)[O-] | 1.54% | 3.32% (inactive) | 3.74%
28 | C=CCn1c(SCc2c(C)noc2C)nc2sc3c(c2c1=O)CCC(C)C3 (configuration not stated) | 27.2% | 31.2% (active) | 44.4%
29 | Cc1cccc(C)c1NC(=O)CSc1ccc([N+](=O)[O-])cn1 | 2.4% | 2.2% (inactive) | 2.93%
30 | CCOc1cc(/C=C(\C#N)c2nc(-c3cccs3)c(NC(C)=O)s2)ccc1O | 49.3% | 16.7% (active) | 32.4%
31 | O=C(COC(=O)c1cc(=O)[nH]c2ccccc12)Nc1nc(-c2cccc(Br)c2)cs1 | 3.67% | 2.11% (inactive) | 8.74%
32 | NC(=O)c1ccc(NC(=O)COC(=O)c2c3c(nc4ccccc24)/C(=C\c2ccc4c(c2)OCO4)CCC3)cc1 | 1.77% | 5.36% (inactive) | 8.9%
33 | Cn1cnnc1SCC(=O)Nc1ccc(N2CCOCC2)cc1 | 3.45% | 1.73% (inactive) | 7.15%
34 | CCOc1ccc(NC(=O)CCC(=O)N/N=C/c2ccc([N+](=O)[O-])s2)cc1 | 1.9% | 4.38% (inactive) | 12.5%
35 | Cc1cc(C)n(-c2cc(Oc3ccccc3)ncn2)n1 | 0.881% | 1.4% (inactive) | 3.38%
36 | Cc1ccc(-c2cc(C(=O)N/N=C/C=C/c3ccco3)c3ccccc3n2)cc1C | 1.03% | 1.52% (inactive) | 10.1%
37 | CCCC(=O)Nc1nc2ccc(NC(=O)c3c(F)c(F)c(OC)c(F)c3F)cc2s1 | 44.1% | 12.2% (active) | 35.6%
38 | CCOC(=O)CCCN1CC(O)=C(c2nc3ccccc3s2)C1=N | 2.61% | 4.95% (inactive) | 2.95%
39 | CCOC(=O)N/N=C/c1cn(Cc2ccccc2Cl)c2ccccc12 | 1.41% | 1.99% (inactive) | 3.67%
40 | COC(=O)CNC(=O)c1ccccc1F | 1.58% | 0.975% (inactive) | 9.24%
41 | CCCOC(=O)c1[nH]c2c(c1C)C(=O)CC(c1cc(OC)c(OC)c(OC)c1)C2 (configuration not stated) | 1.51% | 5.08% (inactive) | 9.25%
42 | O=c1ccc2cc(S(=O)(=O)N3CCN(c4ccccc4)CC3)ccc2o1 | 1.39% | 0.945% (inactive) | 5.98%
43 | Cc1ccc2nc(-c3ccncc3)cc(C(=O)Nc3ccc4c(c3)OCCO4)c2c1 | 4.59% | 3.49% (inactive) | 10%
44 | c1ccc(CN=C2Nc3ccccc3CS2)nc1 | 1.84% | 4.7% (inactive) | 4.5%
45 | CSc1ncccc1C(=O)N1CCCC(CCC(=O)NCc2ccccc2F)C1 (configuration not stated) | 1.74% | 2.45% (inactive) | 3.21%
46 | CCn1c(/C=C/Nc2ccccc2)[n+](CC)c2ccc(C(=O)OCC(F)(F)F)cc21 | 3.06% | 2.82% (inactive) | 0.486%
47 | Cc1cc(-c2nnc(CCC(=O)NC(c3ccccc3)c3ccccc3)o2)no1 | 1.8% | 2.51% (inactive) | 7.53%
48 | CN(NC(=O)c1ccccc1F)c1nc(C(F)(F)F)nc2ccccc12 | 59.1% | 12.1% (active) | 32.2%
49 | NC1=NC(=O)S/C1=C\c1ccc(O)cc1 | 3.29% | 1.93% (inactive) | 4.56%
50 | Cc1ccc(CNC(=O)C2CC(c3ccccc3[N+](=O)[O-])=NO2)o1 (configuration not stated) | 2.18% | 1.45% (inactive) | 2.23%

Row | SMILES | % Hoechst-high responders | % tubulin-high responders | toxicity
51 | CC(C)OCCCNC(=O)c1cc(Sc2ccc(F)cc2)nc2ccccc12 | 1.81% | 1.25% (inactive) | 6.52%
52 | CS(=O)(=O)Nc1ccc(C2=NN(S(C)(=O)=O)C(c3cccs3)C2)cc1 (configuration not stated) | 1.8% | 1.74% (inactive) | 6.29%
53 | Cc1ccc(C(=O)OCC(=O)NCc2ccc3c(c2)OCO3)s1 | 1.59% | 1.75% (inactive) | 6.77%
54 | Cc1ccc(C2CC(=O)NC(SCC(=O)OCc3ccccc3)=C2C#N)o1 (configuration not stated) | 13% | 33.6% (active) | 51.7%
55 | CC(=O)c1ccc(S(=O)(=O)Nc2ccc(C(=O)NCC(c3ccccc3)N(C)C)cc2)cc1 (configuration not stated) | 1.41% | 1.91% (inactive) | 3.99%
56 | COc1ccc(OC)c(/C=C/C(=O)OCC(=O)Nc2ccc3c(c2)OCCO3)c1 | 20.4% | 17.6% (active) | 25.4%
57 | O=C(/C(=C/c1cccc(Cl)c1)c1nc2ccccc2[nH]1)c1ccccc1 | 42.6% | 47.1% (active) | 68.7%
58 | COc1ccc(-c2[nH]ncc2CN(C)Cc2c(C)n[nH]c2C)c(OC)c1 | 1.45% | 3.81% (inactive) | 16.7%
59 | O=C(COC(=O)C1CCCCC1)Nc1ccc([N+](=O)[O-])cc1 | 1.85% | 1.8% (inactive) | 7.95%
60 | O=C(c1cn(-c2ccccc2)nc1-c1cc2ccccc2oc1=O)N1CCOCC1 | 1.17% | 1.1% (inactive) | 0.611%
61 | Cc1ccc(S(=O)(=O)N(C)C2(C)CCS(=O)(=O)C2)cc1 (configuration not stated) | 1.21% | 1.1% (inactive) | 7.98%
62 | O=C(O)CCN(Cc1ccccc1)S(=O)(=O)c1c(Cl)cccc1Cl | 1.31% | 2.16% (inactive) | 1.51%
63 | CCOC(=O)c1cc(NC(=O)c2cccnc2)cc(C(=O)OCC)c1 | 1.98% | 4.37% (inactive) | 5.37%
64 | CCCC(=O)Nc1nc2ccc(NC(=O)c3cccnc3)cc2s1 | 19.5% | 35.9% (active) | 55.8%
65 | Cc1c(/C=N/N2C(=O)C3C4C=CC(C4)C3C2=O)c2ccccc2n1C (configuration not stated) | 1.92% | 5.53% (inactive) | 6.18%
66 | Cc1ccc(CNC(=O)CCNS(=O)(=O)c2ccc(Br)s2)cc1 | 2.82% | 2.88% (inactive) | 3.85%
67 | FC(F)(F)c1nnc2ccc(N3CCN(c4ccccc4)CC3)nn12 | 1.98% | 0.88% (inactive) | 7.36%
68 | O=C(N/N=C/c1ccc(OCC2COCCO2)cc1)c1ccc(Br)cc1 (configuration not stated) | 1.72% | 2.47% (inactive) | 8.95%
69 | CSc1nc2ccc(NC(=O)c3c(F)cccc3F)cc2s1 | 3.31% | 2.54% (inactive) | 0.69%
70 | O=C(CN1CCC(O)(c2ccccc2)CC1)Nc1ccc2c(c1)OCCO2 | 1.61% | 5.34% (inactive) | 10.9%
71 | CCCCn1c(N)c(N(CC)C(=O)/C=C/c2ccco2)c(=O)[nH]c1=O | 2.6% | 6.6% (inactive) | 4.9%
72 | CCCCc1cc2c(s1)CCCC/C2=N/O | 1.99% | 5.07% (inactive) | 0.0044%
73 | O=C(CSc1ccccn1)Nc1nc2c(ccc3ccccc32)s1 | 1.64% | 2.26% (inactive) | 7.1%
74 | C=C(C)COc1ccc(-c2n[nH]c(C)c2-c2ccccc2OC)c(O)c1 | 4.86% | 6.2% (inactive) | 5.28%

Reference: PubChem BioAssay AID2205 (University of Pittsburgh Molecular Library Screening Center, 2009)
